Bioassay records (PubChem BioAssay)
HIF-2a inh = HIF-2a reporter inhibitors, primary screen, luminescence, 786-0 RCC cells. 786-0 RCC cells HIF-2a reporter, luciferase luminescence, overnight. inhibition, % at 18.8 µM. actives 0.72% (n = 360,000). AID 624352, 2012;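 active means inhibition of the luminescence signal of 40% or more relative to plate controls, in a single-dose primary screen at 18.75 µM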
CF NFkB inh = inhibitors of PAF-induced NF-kB signaling, primary screen, cell-based, GFP fluorescence, uHTS. actives 0.86% (n = 360,000). KKLEB NF-kB-GFP reporter, GFP fluorescence overnight. inhibition, % at 5 µM;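 active means at least 50% inhibition at 5 µM, scaled per plate between neutral and stimulator controls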;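 further: PAF is a Pseudomonas aeruginosa culture filtrate used as stimulus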
TWEAK Fn14 block = inhibitors of TWEAK-Fn14 signaling, primary screen, luciferase reporter cells, uHTS; TWEAK-stimulated Fn14 reporter cells, luciferase luminescence, 8 h; inhibition, % at 10 µM; actives 2% (n = 360,000); AID 1159606, 2016; in the data active means inhibition above about 50%
Peg3 prom inh = Peg3 promoter-driven luciferase inhibitors, primary screen, cell-based, HeLa, luciferase luminescence; HeLa PEG-Prom luciferase reporter, overnight; inhibition, % at 20 µM; actives 1.7% (n = 360,000); AID 588405, 2011;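 active means inhibition of at least 50% at 20 µM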
TROY NFkB inh = inhibitors of TROY-driven NF-kB signaling, primary screen, Q293 LMP1-TROYcd cells, NF-kB luciferase, uHTS. Q293 LMP1-TROYcd NF-kB luciferase reporter, 4 h. inhibition, % at 10 µM. actives 0.98% (n = 360,000). AID 1347056, 2019;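 active means compounds whose plate-normalised and pattern-corrected inhibition of the luciferase reporter signal at the single screening dose is 50% or more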
KKLEB tox = cytotoxicity in KKLEB CF airway cells, primary screen, cytotoxicity control for CF NF-kB inhibitor project, cell-based, uHTS, fluorescence assay plates; KKLEB CF airway cells viability, ATPlite luminescence, overnight; stronger effect = lower value; cells stimulated with P. aeruginosa culture filtrate; activity change (cytotoxicity), % at 5 µM; actives 0.36% (n = 360,000);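 active means corrected activity change at or below -50% at 5 µM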
Of the large screens only hits and unclear results are named; the others gave an inactive call. Most compounds without a hit are left out; they make up all but 4% or so of the library.

CCN(CC)CC(=O)Nc1cccc2c1C(=O)c1ccccc1C2=O	none
CC(C)C[C@H]1CN(CCCC[C@@H]2CNC(=O)C(=O)N2Cc2ccccc2)C(=O)C(=O)N1CCc1ccc(O)cc1	none (no result: CF NFkB inh, Peg3 prom inh, KKLEB tox)
COc1ccc2c(c1)CC=C1C2CCC2(C)C(=O)C(=NO)CC12 (centres undefined)	CF NFkB inh 53.5
COC(=O)c1c(C)[nH]c(C(=O)COC(=O)Cn2cc(C(F)(F)F)ccc2=O)c1C	none
CCOc1ccccc1N1CCN(C(=O)c2c(Cl)cnn2C)CC1	none
CCOC(=O)C1=C[C@@H](C2CCCCC2)N(S(=O)(=O)c2ccc([N+](=O)[O-])cc2)[C@H]1c1ccccc1	TWEAK Fn14 block 75
O=C(c1ccco1)N1CCN(S(=O)(=O)c2c(Cl)cccc2Cl)CC1	TWEAK Fn14 block 92
O=C(NC1CCCC1)c1nc(-c2ccco2)oc1-c1ccccc1	none (no result: CF NFkB inh, TWEAK Fn14 block, Peg3 prom inh, TROY NFkB inh, KKLEB tox)
NS(=O)(=O)c1ccc(N2CCN(C(=O)c3ccco3)CC2)nc1	Peg3 prom inh 51
COc1cccc(OCCN2CCN(c3ncnc4c3cnn4-c3ccccc3)CC2)c1	TWEAK Fn14 block 57
OCc1cn(-c2ccccc2)nc1-c1ccc(-c2nn(-c3ccccc3)cc2CO)cc1	TWEAK Fn14 block 51.7
CC1=CC(C)(C(Cl)(Cl)Cl)C(C)=CC1=NO (centres undefined)	none
COc1cccc(C(=O)CSc2nccn2C)c1	TWEAK Fn14 block 86
CCn1nc(C)c(CN2CCC(Oc3ccc(C(=O)N4CCCC4)cc3)CC2)c1C	none
Cc1cc(=O)[nH]c(SCC(=O)Nc2cccc(S(=O)(=O)N3CCOCC3)c2)n1	none
COc1ccc(-c2cc(CCCC(=O)NCCc3ccccc3)no2)cc1	none
CCCC(O)(c1ccccc1)C(CN1CCOCC1)c1ccccc1 (centres undefined)	none
O=C(N/N=C/c1ccc2cccc(OCc3ccccc3)c2n1)c1ccc(Br)cc1	TWEAK Fn14 block 66.2
COc1ccccc1-c1cc(C(F)(F)F)nc(S(=O)(=O)CCCC(=O)Nc2cc(C)on2)n1	HIF-2a inh 73, CF NFkB inh 86, Peg3 prom inh 106, KKLEB tox -66
O=C(COC(=O)COc1ccc(Cl)cc1Cl)NC1CCCC1	none
COC(=O)c1c(C)[nH]c(C(=O)COC(=O)CCNS(=O)(=O)c2cccc(C(F)(F)F)c2)c1C	none
Cn1c(C=O)c(-c2ccc3cc[nH]c3c2)c2ccccc21	TWEAK Fn14 block 66
COc1ccc(CNC(=O)c2cccc3c(-c4ccc(F)c(F)c4)coc23)cc1OC	TWEAK Fn14 block 64.2
COc1ccc(C(=O)Nc2ccc(NC(=O)c3cc(OC)c(OC)c(OC)c3)cn2)cc1	none
COC(=O)c1cc(=O)n(CCc2ccc(OC)cc2)c(=Nc2ccc(F)c(Cl)c2)s1	Peg3 prom inh 82.5
O=C(Nc1nnc(Cc2c[nH]c3ccccc23)s1)c1ccc(Cl)cc1Cl	TWEAK Fn14 block 65
COc1ccc(CCNC(=S)N2CCC(Cc3ccccc3)CC2)cc1OC	none
COc1cccc(CNC(=O)CCS(=O)(=O)c2ccc3c(c2)oc(=O)n3C)c1	none
Nc1cccc2c1C(=O)N(C(=O)c1ccco1)C2=O	none
O=C(/C=C/Sc1ccccc1)c1ccc(Cl)cc1	TWEAK Fn14 block 77.7
